Among the data in PubChem BioAssay are composite z-score values, retold here.

The test system of the test is Human papillomavirus type 1a E7 protein (residues 1-88). Briefly: HPV1a E7 small-molecule binders, primary screen, biochemical, small-molecule microarray, residues 1-88, 635 nm (AID 1129). Conditions: small-molecule microarray binding, fluorescence 635 nm; higher = more signal.
As for `COCCCNC(=O)[C@@]1(Cc2ccccc2N=[N+]=[N-])N=C(c2ccc(OCCCO)cc2)O[C@H]1c1ccccc1N=[N+]=[N-]`, the composite z-score was 1.22.
With `Cc1ccc(S[C@]2(C(=O)NC(C)C)CC(=O)N(Cc3ccccc3Cl)[C@@H]2c2ccc(CO)cc2I)cc1`, the composite z-score worked out at 0.164.
`CC(C)c1ccc(NN2C(C(O)c3cc(C(F)(F)F)cc(C(F)(F)F)c3)C=CC3C(=O)N(c4ccccc4)C(=O)C32)cc1` (centres undefined) showed a composite z-score of 1.22.
The molecule `CCOC(=O)[C@H]1C/C=C/C[C@H](C(=O)OCC)C(=O)O[C@H]2[C@@H](OC)O[C@H](CO)[C@@H](OC(=O)Nc3cccc(F)c3)[C@@H]2OC1=O` gave a composite z-score of 0.712.
For the molecule `C=CCC(OC(C)=O)[C@@H]1[C@@H](N(Cc2ccc(-c3cccc(C(F)(F)F)c3)o2)C(=O)c2ccc(-c3ccccc3)cc2)c2cc(OCCCO)ccc2N1C(=O)c1ccc(-c2ccccc2)cc1` (some centres undefined), the composite z-score is -0.714.
On to `O=C1O[C@H](c2ccccc2)[C@H](c2ccccc2)N2[C@H]1[C@@H](C(=O)NC[C@H](O)c1ccccc1)[C@]1(C(=O)Nc3ccccc31)[C@H]2c1ccc(OCCO)cc1`, for which the composite z-score was 1.2.
In the case of `C=CCOC(=O)[C@H]1[C@@H]2C(=O)O[C@@H](c3ccccc3)[C@@H](c3ccccc3)N2[C@@H](c2ccc(OCCOC(=O)[C@H]3C[C@H]4C(=O)N5CCC[C@H]5C(=O)N4[C@H]3c3ccc(O)cc3)cc2)[C@]12C(=O)Nc1ccc(I)cc12`, the composite z-score worked out at 1.23.
In the case of `O=C1NC(=O)C2C1C=CC(C(O)Cc1ccccc1)N2Nc1ccc(Cl)cc1Cl` (centres undefined), the composite z-score was -0.364.
The same measure for `CN(C)C(=O)[C@]1(Cc2ccccc2N=[N+]=[N-])N=C(c2ccc(OCCCO)cc2)O[C@@H]1c1ccccc1`: 1.22.
